Measured values reported in PubChem BioAssay (EPA / NIEHS).
Results filed as inconclusive are left out. Calls of active or inactive are those of the source. How the source made its calls, unless noted: active means hit-call score of the fitted dose curve at least 0.9, where 1 is the maximum; inactive means score below 0.9.

Tests used:
[1] = read-out: Secreted IgG (sIgG), gene 3500; assay: BSK_BT_sIgG: BioMAP Diversity Plus: BT Assay for Secreted IgG (sIgG) Biomarker Activity (AID 2284226); details: primary human B cells with PBMC
Method in brief: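 Read-out: ELISA for secreted IgG after 24 h of chemical exposure in a B cell plus PBMC co-culture. Values reflect upward-direction fitting against DMSO negative controls.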

[2] = BSK_BT_Bcell_Proliferation: Viability Assessment in the BioMAP Diversity Plus: BT Assay for B cell Proliferation (AID 2284227); details: primary human B cells with PBMC
Method in brief: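 Read-out is absorbance at 560 nm from sulforhodamine B staining of total protein, reflecting relative cell numbers in a human B cell and PBMC co-culture after 72 h of chemical exposure. Values were referenced to DMSO.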

[3] = read-out: Interleukin 6 (IL6), IL6 (gene 3569); assay: BSK_BT_xIL6: BioMAP Diversity Plus: BT Assay for Interleukin 6 (IL6) Biomarker Activity (AID 2284228); details: primary human B cells with PBMC
Method in brief: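 B cells and peripheral blood mononuclear cells (human primary co-culture) were dosed with chemical, and after 24 h IL-6 released into the medium was measured by Luminex xMAP. Responses were analysed as gain of signal over DMSO control.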

[4] = read-out: Interleukin 17A (IL17A), IL17A (gene 3605); assay: BSK_BT_xIL17A: BioMAP Diversity Plus: BT Assay for Interleukin 17A (IL17A) Biomarker Activity (AID 2284229); details: primary human B cells with PBMC
Method in brief: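 Secreted IL-17A was the measured endpoint, read by Luminex xMAP multiplex in supernatants of a human B cell/PBMC co-culture harvested 24 h after chemical dosing. Signal increase relative to DMSO defined activity.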

[5] = read-out: Tumor necrosis factor (Homo sapiens) (UniProt P01375); assay: BSK_BT_xTNFa: BioMAP Diversity Plus: BT Assay for Tumor necrosis factor alpha (TNF-alpha) Biomarker Activity (AID 2284230); details: primary human B cells with PBMC
Method in brief: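 Human primary co-culture of B cells and peripheral blood mononuclear cells; TNF-alpha in supernatant, 24 h post-dose, Luminex multiplex; DMSO = baseline.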

[6] = read-out: Vascular cell adhesion molecule 1 (VCAM1), VCAM1 (gene 7412); assay: BSK_MyoF_VCAM1: BioMAP Diversity Plus: MyoF Assay for Vascular cell adhesion molecule 1 (VCAM1) Biomarker Activity (AID 2284231); details: primary human lung fibroblasts
Method in brief: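 ELISA read-out of VCAM-1 on human lung fibroblasts 24 h after chemical treatment, with positive-direction curve fitting relative to DMSO controls. Parallel cultures were stained with sulforhodamine B for total protein to flag overt cytotoxicity.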

[7] = read-out: Collagen I, COL1A1 (gene 1277); assay: BSK_MyoF_CollagenI: BioMAP Diversity Plus: MyoF Assay for Collagen I Biomarker Activity (AID 2284238); details: primary human lung fibroblasts
Method in brief: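 Lung fibroblasts (human primary) dosed, 24 h; Collagen I by ELISA; positive-direction fit vs DMSO control. Parallel SRB total-protein staining (0.1% SRB, 10% TCA fixation, 560 nm) flags overt cytotoxicity.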

[8] = read-out: Collagen III, COL3A1 (gene 1281); assay: BSK_MyoF_CollagenIII: BioMAP Diversity Plus: MyoF Assay for Collagen III Biomarker Activity (AID 2284239); details: primary human lung fibroblasts
Method in brief: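 ELISA read-out of collagen III from human lung fibroblasts after 24 h of chemical treatment. The DMSO control served as negative control and baseline, with values fitted in the positive direction.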

[9] = read-out: Interleukin 17F (IL17F), IL17F (gene 112744); assay: BSK_BT_xIL17F: BioMAP Diversity Plus: BT Assay for Interleukin 17F (IL17F) Biomarker Activity (AID 2284243); details: primary human B cells with PBMC
Method in brief: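 Compound was added to co-cultures of human B cells and PBMC. After 24 hours, IL-17F released into the medium was measured with LumineX xMAP technology. Responses were then fitted upward relative to DMSO.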

[10] = read-out: Actin alpha 1 (ACTA1), ACTA1 (gene 58); assay: BSK_MyoF_ACTA1: BioMAP Diversity Plus: MyoF Assay for Actin alpha 1 (ACTA1) Biomarker Activity (AID 2284244); details: primary human lung fibroblasts
Method in brief: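 Lung fibroblasts, human primary, 24 h compound exposure → a-SMA ELISA. Positive-direction fit vs DMSO control.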

[11] = read-out: Interleukin 2 (IL2), IL2 (gene 3558); assay: BSK_BT_xIL2: BioMAP Diversity Plus: BT Assay for Interleukin 2 (IL2) Biomarker Activity (AID 2284245); details: primary human B cells with PBMC
Method in brief: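 B cell + PBMC co-culture (human primary), compound added, 24 h incubation; secreted IL-2 measured multiplexed on Luminex xMAP; gain-of-signal fit vs DMSO.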

[12] = UKN2_HCS_IMR90_cell_viability: Viability Assessment in the University of Konstanz (UKN) Leist Lab Neural Crest Cell Migration Assay in human induced IMR90 Pluripotent Stem Cells (UKN2) (AID 2284233);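 further: viability of neural crest cells differentiated from IMR90 iPSC measured by calcein-AM fluorescence imaging; cells exposed to compound for 24 h after a 24 h migration phase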
Method in brief: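 iPSC-derived (IMR90) neural crest cells seeded around silicone stoppers on PLO/laminin/fibronectin; after 24 h migration in N2-S with EGF/FGF, chemical added for 24 h. Calcein-AM/Hoechst stained 30 min, high-content imaged; bidirectional fit versus DMSO.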

[13] = CCTE_Mundy_HCI_Cortical_NOG_NeuronCount: CCTE's Neurite Outgrowth Assay in rat cortical cells for Neuron Count, Mundy Lab (AID 2284236; active means hit-call score of the fitted dose curve at least 0.9, where 1 is the maximum;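 further: neurons counted by imaging betaIII-tubulin and Hoechst stained cortical cells; cells exposed to compound for about 48 hours before fixation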)
Method in brief: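 Read-out: neuron number by high-content imaging of betaIII-tubulin (Alexa Fluor-488) and Hoechst-labelled rat primary cortical cells.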

[14] = CCTE_Mundy_HCI_Cortical_NOG_BPCount: CCTE's Neurite Outgrowth Assay in rat cortical cells for Branch Point Count, Mundy Lab (AID 2284237)
Method in brief: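 Measured 50.33 h after dosing, this morphology endpoint uses rat primary cortical cultures labelled for betaIII-tubulin. Branch points are quantified by high-content imaging, with DMSO as negative control and baseline.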

[15] = CCTE_Mundy_HCI_hNP1_Casp3_7: CCTE's Caspase-Glo 3/7 Assay in human neuroprogenitor cells for Apoptosis, Mundy Lab (AID 2284240)
Method in brief: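 Neuroepithelial-lineage stem cells from WA09 embryonic cells were treated with chemicals after 40–44 h of culture. Twenty-four hours later, caspase-3/7 activation was detected luminescently after a 30 min room-temperature reagent step, with DMSO as baseline.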

[16] = CCTE_Mundy_HCI_Cortical_Synap_Neur_Matur_NeuronCount: CCTE's Synaptogenesis and Neurite Maturation Assay in rat cortical cells for Neuron Count, Mundy Lab (AID 2284242; active means hit-call score of the fitted dose curve at least 0.9, where 1 is the maximum;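 further: hits reduce neuron count versus DMSO baseline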)
Method in brief: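 Neuron number was scored by automated high-content imaging of Hoechst- and MAP2-labelled rat primary cortical cells. Glial growth was arrested with AraC at DIV 5, compounds were applied from DIV 7, and cultures ended at DIV 12.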

Measured: AC50

Chain of Tumor necrosis factor (Homo sapiens) (P01375 whole entry, looked up): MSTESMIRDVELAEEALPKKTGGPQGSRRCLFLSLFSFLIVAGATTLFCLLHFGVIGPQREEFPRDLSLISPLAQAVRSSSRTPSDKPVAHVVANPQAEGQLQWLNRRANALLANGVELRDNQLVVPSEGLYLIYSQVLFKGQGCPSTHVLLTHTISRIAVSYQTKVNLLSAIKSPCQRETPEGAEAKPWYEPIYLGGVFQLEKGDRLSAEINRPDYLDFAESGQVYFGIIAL

CCOC(=O)CCCCCCCCC(=O)OCC
not listed: [12] | [13] | [14] | [15] | [16]
inactive: all other assays above

CCC(=O)OCC=Cc1ccccc1
not listed: [12] | [13] | [14] | [15] | [16]
inactive: all other assays above

O=S(=O)(O)C(F)(F)C(F)(F)OC(F)(F)C(F)(F)F
not listed: [12] | [13] | [14] | [15] | [16]
inactive: all other assays above

CC1(C)[C@H](C=C(Cl)Cl)[C@H]1C(=O)OCc1cccc(Oc2ccccc2)c1
not listed: [12] | [13] | [14] | [15] | [16]
inactive: all other assays above

CC1=CC(C)C(C=O)C(C)C1 (stereo unspecified) (tested in a mixture with another compound)
not listed: [12] | [13] | [14] | [15] | [16]
inactive: all other assays above

c1ccc2c(c1)-c1ccc3ccc4cccc5cc-2c1c3c45
active: [2] 1980 nM | [3] 39.8 nM | [6] 2780 nM | [8] 10000 nM | [11] 709 nM
inactive: [1] | [4] | [5] | [7] | [9] | [10]

c1ccc2scnc2c1
inactive: [12] | [13] | [14] | [15]

CC(C)(C)c1cccc(O)c1
not listed: [12] | [13] | [14] | [15] | [16]
inactive: all other assays above

CCCCC(CC)COC(=O)COc1ccc(Cl)cc1C (stereo unspecified)
inactive: [12] | [13] | [14]
active: [15] 50000 nM | [16] 11900 nM
